Test results as given in PubChem BioAssay.
The source made the active and inactive calls. How the calls were made is not given here.

test: inhibition of Brca1/Bard1 split-luciferase complementation, confirmation, counter-screen for Mdm2/MdmX interaction inhibitor project, luminescence, single concentration (AID 504668); conditions: Brca1/Bard1 bimolecular luciferase complementation counterscreen, at 8 µM, active compounds read high

| Structure (SMILES) | inhibition |
| --- | --- |
| COc1cc(C(=O)N/N=C(\Cc2ncc[nH]2)c2ccccc2)cc(OC)c1OC | 23.7% (active) |
| C#CCOCCOCCOCCNc1nc(N2CCN(C(=O)CCCCCCCCCCNC(=O)Cn3cc(C[C@@H](C)O)nn3)CC2)nc(N2CCN(C(=O)CCCCCCCCCCNC(=O)[C@@H]([C@H](C)CC)n3cc(CCCCCN)nn3)CC2)n1 | 27.2% (active) |
| CC(=O)c1c(C)[nH]c(C(=O)N2CCN(c3cc(Cl)ccc3C)CC2)c1C | 34% (active) |
| COc1cc([C@@H]2c3cc4c(cc3[C@@H](O[C@@H]3O[C@@H]5CO[C@@H](C)O[C@H]5[C@H](O)[C@H]3O)[C@H]3COC(=O)[C@H]23)OCO4)cc(OC)c1O | 31.6% (active) |
| CCCCNc1c(-c2ccc(OC)c(SC3CCCCC3)c2)nc2ccc(C)cn12 | 28.6% (active) |
| CN1CCN(C(c2ccc(C(F)(F)F)cc2)c2cc(Cl)c3cccnc3c2O)CC1 (centres undefined) | 24.6% (active) |
| O=C(N/N=C/c1ccc(O)c2ncccc12)c1cccc(Br)c1 | 32.5% (active) |
| Cc1ccc(N=c2c([N+](=O)[O-])nn(-c3ccc4c(c3)OCCO4)n2O)cc1F | 23.7% (active) |
| Cn1cc(C(=O)N/N=C/c2c(O)ccc3ccccc23)ccc1=O | 27% (active) |
| CCOC(=O)c1cnc(-n2nc(C)cc2C)nc1NC1CCCCC1 | 30.1% (active) |
| Cc1ccc(C(=O)Nc2nc(-c3ccccn3)cs2)s1 | 34.6% (active) |
| CCC(=O)NC(c1ccc(C)cc1)c1cc(Cl)c2cccnc2c1O (centres undefined) | 23.8% (active) |
| COc1ccc(/C=C2/SC(=S)N(CCCC(=O)Nc3ccc(O)cc3)C2=O)cc1OC | 29.9% (active) |
| O=C(NCc1cccnc1)c1c(O)c2cccc3c2n(c1=O)CCC3 | 31.4% (active) |
| CCS(=O)(=O)c1ccc(N=Nc2ccc(O)c3ncccc23)c(OC)c1 | 31.8% (active) |
| CCN(CC)C(=O)N1c2ccccc2C=Cc2ccccc21 | 33.7% (active) |
| O=C(Nc1cccc(Cl)c1)Nc1nnc(CSCCOc2ccc(Cl)cc2)s1 | 23% (active) |
| O=C(Nc1nc(-c2ccccn2)cs1)c1cccc(-n2cnnn2)c1 | 26.2% (active) |
| O=C(N/N=C/c1cc(Br)ccc1O)c1cccc(N2CCCC2=O)c1 | 31.4% (active) |
| CCCN(CCC)c1nc(-c2ccccn2)nc2ccccc12 | 24.6% (active) |

| Structure (SMILES) | inhibition |
| --- | --- |
| COc1ccc2nc(N=Nc3ccc(O)c4ccccc34)sc2c1 | 35.3% (active) |
| CC(C)(C)c1ccc(OCC(=O)N/N=C/c2cc(Br)ccc2OC(=O)c2ccco2)cc1 | 27% (active) |
| Cc1ccc(C(=O)Nc2nc(-c3ccccn3)cs2)cc1S(=O)(=O)N1CCOCC1 | 23.2% (active) |
| O=C(CCCN1C(=O)/C(=C\c2cccs2)SC1=S)Nc1cccnc1 | 25.5% (active) |
| Cc1cc(C)nc(N/N=C/c2cc(Br)ccc2O)n1 | 26.2% (active) |
| COc1cc2c(ccc3cc(OC)c(OC)c(O)c32)cc1O | 31.4% (active) |
| COc1ccc2[nH]c(C(=O)N/N=C/c3ccc(O)cc3O)cc2c1 | 31.2% (active) |
| Cc1ccc(/C=C/C(O)=C2/C(=O)N(C)C3(C)CC2c2ccccc2O3)cc1 (centres undefined) | 30.1% (active) |
| Cc1noc(-c2ccc(C(F)(F)F)cc2)c1NC(=O)Nc1ccc(Cl)cc1 | 24.2% (active) |
| Cc1ccc2c(C)nc(Nc3nc(CSc4nc5ccccc5[nH]4)cc(=O)[nH]3)nc2c1 | 32.5% (active) |
| Cc1ccc(OC(F)F)c(NC(=O)Nc2cccc(C(F)(F)F)c2)c1 | 23.7% (active) |
| CN(C(=O)c1ccc(S(=O)(=O)c2cccc(Cl)c2)c([N+](=O)[O-])c1)C1CCCCC1 | 28.9% (active) |
| C=CCc1cccc(/C=N/NC(=O)CNc2ccccc2OC)c1O | 28.3% (active) |
| CC1=Nc2cc(C(=O)N3CCCC3)ccc2Sc2c(C)ccc(C)c21 | 23.1% (active) |
| N#Cc1ccc(NC(=O)Nc2ccc(Oc3ccc(NC(=O)Nc4ccc(C#N)cc4)cc3)cc2)cc1 | 35.1% (active) |
| Cn1nnnc1Sc1ncnc2scc(-c3cccc(S(C)(=O)=O)c3)c12 | 27.4% (active) |
| O=C(CSCC(=O)Nc1ccccc1)N/N=C/c1c(O)ccc2ccccc12 | 28.3% (active) |
| CN1CCN(C(=O)CCCN2C(=O)/C(=C/c3cccc(Br)c3)SC2=S)CC1 | 29.2% (active) |
| COc1ccc(C(=O)C(CN2CCCC2)c2ccccc2)cc1 (centres undefined) | 27.6% (active) |
